# Test results as given in PubChem BioAssay AID1347426 (Functional Genomics Laboratory (NCATS/FGL), 2020).
# The whole screen tested about 31,000 sequences, of which about 1,400 (4.5%) were called active.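 Rule for the calls: active = median seed-adjusted z-score above 1 or below -1; inactive = the rest.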 This excerpt belongs to a sample that is enriched for actives.
# Test: Novel Modifiers of Survival Motor Neuron (SMN) Protein: Gene Identification via Genome-wide siRNA Screen;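 note: luminescence tracks full-length SMN protein made from the SMN2 reporter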
# Details: HEK293T SMN2-luciferase reporter, siRNA knockdown, 72 h; actives lie on both sides
# Procedure, shortened: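 HEK293T cells stably expressing an SMN2 splicing/cDNA-luciferase reporter were reverse-transfected with a druggable-genome siRNA library and read by luminescence at 72 hours; hits defined by MAD score above 1.0 or below -1.0.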
row,Sequence,median seed-adjusted z-score
1,CCCAGACAAAUUACCUAUATT against CAD,2.37 (active)
2,GAGCGUACCAAGGAUCUAATT against HDLBP,-1.18 (active)
3,CCAUGGAUAUGGAAACCCATT against ALPK3,0.365 (inactive)
4,GACACCUUCUUAGACGAUATT against AMPD1,0.378 (inactive)
5,GGCCUUACGGGUGUAGUAATT against ZNF419,0.0405 (inactive)
6,ACCCUGCUAUACUCCCUAUTT against MAPKAPK3,-0.506 (inactive)
7,GGAGAUCCGUGAUGUAACATT against RUVBL2,-0.0764 (inactive)
8,GGAAAGGUCUAGAUCAGGATT against SEL1L2,-0.342 (inactive)
9,GGAAAGUUAUCAGGAUGCATT against SAG,0 (inactive)
10,GGAUAUGCAUGCAAUCAAATT against ADAM23,-0.0279 (inactive)
11,GGAGCUACUGAGAACAUAATT against HOXD4,0.566 (inactive)
12,GCAUAGCUCUCGAUAAGAATT against MYH4,-1.8 (active)
13,CAUUCGGUAUUUUAUUCUATT against SNRPD1,-2.97 (active)
14,GCUUUGAUGUGAUUCACCUTT against PRKAG3,-1.03 (active)
15,CCAAAAGAAUAUCCGCUAATT against NLK,0.256 (inactive)
16,GAGCAGUACUGGGAAGAGATT against CARD14,-0.104 (inactive)
17,CUAUCUCACCAAGAUCUAUTT against PODN,0.589 (inactive)
18,UGGUGUCGCUGGAGAAGUATT against GPX7,-0.971 (inactive)
19,GGAGUUCGAUGAGACAACATT against FABP3,-0.0786 (inactive)
20,GAAAUCGACUCUCACCAAATT against IL18RAP,-0.681 (inactive)
21,CCAACUACCUGAACGAUGATT against U2AF2,2.14 (active)
22,GCUAUGGUGCUGUCGCUUATT against RHOXF2,-0.331 (inactive)

row,Sequence,median seed-adjusted z-score
1,GCCGAUACCUUCACUCGAATT against TAP1,-0.506 (inactive)
2,GGCAACAACUGGAUCUGAATT against PIGZ,0.74 (inactive)
3,GCAGCUCCAGUAACCUCAATT against ZNF683,-0.452 (inactive)
4,CUAUAUCUCCAACACUUUUTT against SMARCD3,0.247 (inactive)
5,GGAGUGCAAAAGGAACGAATT against APIP,-0.0945 (inactive)
6,ACCCAGAUAUGGAUCUGCATT against TTLL10,0.211 (inactive)
7,AACUGGGAAUUGAGAGGUATT against SOX12,0.478 (inactive)
8,GGGUUUUGCUGACAGCUCATT against ZNF48,-0.116 (inactive)
9,CGAAUAUACCAGGACGAAATT against SATB1,0 (inactive)
10,GCAUCAAGAUUUUCCGCUUTT against SLC26A2,-1.25 (active)
11,GAAUUGUACCUACUUCUGUTT against PTPLA,0.291 (inactive)
12,ACUCAACUCUGAUACUCCATT against DMRTC2,0 (inactive)
13,GAUAUUCUCUGUGACGUGATT against BACH2,0 (inactive)
14,CAUCCACACUUCUCCAGAATT against HK1,-0.129 (inactive)
15,GUCUGAAUGUCGAAGAGAATT against G3BP1,-0.593 (inactive)
16,CCUUUACGUUCAAAUCACATT against ZNF268,0.0358 (inactive)
17,GCAUAUUAAGGAGACCUAUTT against HSD17B6,0.573 (inactive)
18,GCAUGGGAAUCAUUGUGCUTT against PPIL1,0.166 (inactive)
19,GUACCGAGAGAAUAACAAATT against SYP,-0.0289 (inactive)
20,GCAGUAUCGAGCUUCCGAATT against ACAD10,-0.269 (inactive)
21,UCCUAACCUCAGAAACUGATT against CAPS,-1.25 (active)
22,GAUAUGACCGCGAAACCAATT against RPA4,0.132 (inactive)

row,Sequence,median seed-adjusted z-score
1,CCAUUUCCAGAGGCCCAGATT against SLC22A12,-0.148 (inactive)
2,AGAUGUACGAGGAAAAGUATT against WNK4,0.385 (inactive)
3,ACAUGUUCCUCACCUUAAATT against SLC6A1,-0.122 (inactive)
4,GCAUUGACUGGUCCUAUGATT against CPA2,0.0374 (inactive)
5,GUAUUGCCUUUGUCAAGAATT against SNX19,0.67 (inactive)
6,UGUCCACGGUUAAAAUUAUTT against CCL16,-0.308 (inactive)
7,UAAAAUCUAGGGAUCCAAUTT against POLR2K,-3.72 (active)
8,GGGACUCUGUAUUCCCUCUTT against WFDC2,-0.466 (inactive)
9,GAUUGACCUGCGUUACGAATT against ADCK2,0.0823 (inactive)
10,CUACGUCUCGGGUCCAGAUTT against HOXA11,-0.222 (inactive)
11,ACACUCUUGUGGUCAAGAATT against HNRNPC,-2.15 (active)
12,GAUCUACCCUGCUCACGAUTT against ETHE1,0 (inactive)
13,CCUUCAUAGUCAACAGCAATT against MGC16703,0.55 (inactive)
14,CACCGGAGGUUUAUCACAATT against AMDHD2,-0.0707 (inactive)
15,CGCUAUGAUCUGUACCACATT against TMEM147,0.233 (inactive)
16,GCUUUGUAGAAUUUGCAGATT against TRNAU1AP,0.52 (inactive)
17,CGGUGUGAAGAUGAUCUAATT against DNAJC24,-0.0166 (inactive)
18,GGAUCUGCACAGUCUUCUATT against PSKH2,0.0439 (inactive)
19,CGAAUUCAGGUCAACAAUATT against TRERF1,-0.0952 (inactive)
20,ACUGGGCUCUCUUUACCUATT against DBNL,0.398 (inactive)
21,GGAACUUACUACAACUCCATT against TMPRSS6,1.29 (active)
22,GCAGAAUUACAAGACAAGATT against VWA5A,0 (inactive)

row,Sequence,median seed-adjusted z-score
1,CGAAGUUCAUAGACGAGAUTT against PPP1R2,0.208 (inactive)
2,UGGUGUACACUGUUACUCATT against LOC158381,0 (inactive)
3,CAACCAUCGAGCAAAUGAATT against MAPK1,0 (inactive)
4,GAGGUUCCCUAAUUUCCAATT against HIF1AN,-0.0315 (inactive)
5,GCUUCUAAAUGUGAGACGATT against GCNT4,-0.0629 (inactive)
6,GAAUGUAUCAGCUACCGAUTT against HYAL4,-0.236 (inactive)
7,GAAAGAAAUCAACUGAUGATT against FBP1,-0.221 (inactive)
8,GCAGAAAAGAACAACUUGUTT against RAB11B,-0.857 (inactive)
9,CAAAUACCGUUAAGCUGGATT against HBA1,-1.03 (active)
10,GGAGAACUACCAGAACCUUTT against ZNF74,1.17 (active)
11,AGAAGAUUCUUGUAUUUAUTT against IL24,-0.125 (inactive)
12,GUACCCAAGUAACAACUGUTT against CXCL11,-0.135 (inactive)
13,GCUAUUGAAAGUACACCUATT against NARG1,-1.02 (active)
14,AAAUCGCGACGACUAAAUATT against CCBE1,0.964 (inactive)
15,GGAAUUUAAGUGAUAGUGATT against CPEB2,-0.00928 (inactive)
16,GCUUAUCGGUUGAUCAUCATT against SLC6A4,1.43 (active)
17,UCAUGAACAUUGUCAAUGATT against ADAMTS2,-0.338 (inactive)
18,CCAGCUCCACGAAAAAGAATT against ZNF395,-0.0986 (inactive)
19,CAAGUCCCAUUGAUCCUGATT against HLF,0.0548 (inactive)
20,GGCCCUUCAUCGAUAGCUATT against APEX2,-0.347 (inactive)
21,GGCAAUGCUUUACUAUGAATT against ABCG8,-0.0233 (inactive)
22,GCUGCGAAAGGAUCUCAAATT against UBE3B,0.0972 (inactive)

row,Sequence,median seed-adjusted z-score
1,GUGUGGUAGCUAUUGACAATT against TSC22D1,0 (inactive)
2,GCAGAUGGUUAUAAGCACATT against GLA,-0.494 (inactive)
3,GAAGCUUGAUCUAAUUAUATT against ZNF182,0 (inactive)
4,CGAUGGACUAAGUAAUAUATT against KPNA4,0.457 (inactive)
5,GACCCACAAAUAUACCAUUTT against SMAP1,-0.201 (inactive)
6,GUAUGGACACCAUUAGUAATT against DTX3L,0.0785 (inactive)
7,CAACUACAACUGUGAGAUUTT against SF3A3,-2.1 (active)
8,GGAAGUGCCCAGUGACUUATT against SLPI,0.274 (inactive)
9,CAAUCUCCGCAAAAAUGGATT against PCMT1,0.139 (inactive)
10,GACAUAUAAUGACAUAGAUTT against TRAK1,0.298 (inactive)
11,GGAACUAAACUUGAUCUUATT against RAC1,-0.0348 (inactive)
12,GUCUGUCAAUGUACCUUCUTT against 3-Mar,0.069 (inactive)
13,CAAACCGAAUAGAAACUUUTT against PSMC1,-2.23 (active)
14,GCCUUUGGUUCGCAAGUUUTT against DYRK2,0 (inactive)
15,GGGCUUUGAUAGGAAUGCATT against UBE2K,0.497 (inactive)
16,GAUGUUCCCUAUAUGCAAATT against CLDN10,0.0399 (inactive)
17,GAUUACAACCUGUAUCGAATT against THOC1,-3.04 (active)
18,GUAUGACCUAAAAACCGAATT against MTRR,-0.381 (inactive)
19,GCUCUGUACAGGAAACUCUTT against IL2RA,0.587 (inactive)
20,CAGCAUUCUUUAUCUCGUATT against FZD3,-0.0208 (inactive)
21,CCUUGUGCGUUACAGAAGATT against SCARA3,-0.05 (inactive)
